Source: PubChem
HIF act = HIF pathway transcriptional activation. activation, % at 7.5 µM (by protocol). U2OS HRE-luciferase reporter, luminescence; normalized: DMSO 0%, desferrioxamine 100%. hit rate 0.32% among 300,000;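 active means mean activation of at least 10% of the iron chelator positive control signal, with at least half of replicates also reaching 10%; inconclusive means mean and replicate majority disagree about reaching 10%; inactive means mean and most replicates under 10%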
NTR1 ag = agonists of human neurotensin receptor NTR1; NTR1-U2OS beta-arrestin-GFP spot imaging, agonist mode; activation, % at 20 µM; hit rate 0.17% among 330,000; AID 493036;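 active means activation at or above 40% of the spot to cytoplasm intensity ratio, with at least 20 cells analyzed; inconclusive means wells under 20 cells, flagged as cytotoxic or low count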;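 further: 0% = DMSO without peptide and 100% = 100 nM NTR1 peptide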
Target sequence (P30989 whole entry, looked up): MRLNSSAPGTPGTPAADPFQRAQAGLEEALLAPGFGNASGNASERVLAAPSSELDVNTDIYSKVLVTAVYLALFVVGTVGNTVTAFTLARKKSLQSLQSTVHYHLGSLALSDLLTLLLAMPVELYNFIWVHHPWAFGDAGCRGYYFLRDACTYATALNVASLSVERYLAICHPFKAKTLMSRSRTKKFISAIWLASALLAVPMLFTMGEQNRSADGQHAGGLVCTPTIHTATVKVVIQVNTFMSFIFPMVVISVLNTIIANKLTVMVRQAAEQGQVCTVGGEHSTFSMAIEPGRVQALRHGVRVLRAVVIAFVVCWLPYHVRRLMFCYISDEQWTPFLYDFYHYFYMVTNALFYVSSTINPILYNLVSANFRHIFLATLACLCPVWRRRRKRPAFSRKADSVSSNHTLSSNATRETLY
Platelet DG rel = modulates dense granule release in human platelets; AID 1663; human platelet-rich plasma, SFLLRN dense granule ATP release, luminescence; hit rate 0.22% among 300,000; inhibition, %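 (compounds screened at 7.5 µM in platelet-rich plasma)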;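 active means mean replicate score, as percent of positive control, at or above 50; inconclusive means mean below 50 but at least one replicate at or above 50; inactive means mean and every replicate below 50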
NTR1 ag conf = NTR1 (human) agonism, confirmed. shares compounds with NTR1 ag. NTR1-U2OS beta-arrestin-GFP translocation imaging. activation, % at 20 µM. hit rate 38% among 480. AID 504550;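 active means mean activation at 20 µM of at least 40%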;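 further: 0% = DMSO without peptide and 100% = 100 nM NTR1 peptide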
Active calls of the source: *; u = inconclusive; x = no result shown. Sampled rows, rich in hits. Any-hit rate of the full collection: about 0.63%.

SMILES | HIF act | NTR1 ag | Platelet DG rel | NTR1 ag conf
O=C(ON=C1CCSCC1)c1ccccc1 | 0 | 0 | 0 | x
c1ccc2c(c1)ccc1ncccc12 | 1 | 0 | 12 | x
COc1ccc(C2C(C#N)=C(N)Oc3cc(C)[nH]c(=O)c32)c(OC)c1OC (stereo not given) | x | 5 | x | x
CCSc1ccc2c(c1)N(CCCN1CCN(C)CC1)c1ccccc1S2 | x | 43* | x | 9
CSc1ccc(Cl)c(C(=O)NC2CCCC2)c1 | 3 | 1 | 1 | x
O=C(N/N=C\c1cn[nH]c1-c1ccccc1)c1cccs1 | 3 | -2 | -1 | x
Cc1nn(CC(=O)O)c(C)c1N | 0 | 1 | 2 | x
CCOC(=O)C1=C(C)Nc2ccccc2N=C1NC(=O)c1ccc(Cl)c(S(=O)(=O)N2CCCC2)c1 | 0 | 1 | -2 | x
c1ccc(-c2ccccc2OCCCN2CCCCC2)cc1 | -1 | 0 | -5 | x
COC(=O)c1ccc(NS(=O)(=O)c2c(C)[nH]c(C)c2C(=O)N2CCCC2)cc1 | 0 | 2 | 0 | x
CSCCC(NC(=O)COc1ccccc1)C(=O)NCc1cccs1 (stereo not given) | -2 | 0 | 8 | x
COc1cc2c3nnc(-c4ccc(F)cc4)c-3cn(Cc3cccc(F)c3)c2cc1OC | -1 | 65* | 2 | 71*
Nc1nc2cc(S(=O)(=O)NC3=NCCCCC3)ccc2s1 | 0 | 1 | 0 | x
COc1cc(C(CCN2CCCC2)c2c(OC)cc(OC)c3c(-c4ccccc4)cc(=O)oc23)cc(OC)c1OC (stereo not given) | 0 | 41* | -2 | 16
C/C(=N/NC(=O)c1cccs1)c1ccc(NC(=O)COc2ccc(Cl)cc2)cc1 | 2 | 12 | 4 | x
O=C(Nc1nc(-c2nc3ccccc3s2)cs1)C1COc2ccccc2O1 (stereo not given) | 2 | 41* | 0 | -3
CC1(C)Cc2c(C#N)c(SCCO)nc(N3CCOCC3)c2CO1 | 0 | 2 | 3 | x
O=C(Nc1ccc(NC(=O)c2cccs2)cc1)c1ccc2c(c1)OCCO2 | -1 | -1 | 2 | x
Oc1ccccc1-n1c(-c2ccccc2)ccc1-c1ccccc1 | -1 | 51* | 12 | 6
C[C@@H](NS(=O)(=O)c1ccc(Br)cc1F)[C@@H](O)c1ccccc1 | x | 0 | x | x
CCOC(=O)c1c(C)[nH]c(C(=O)OCC(=O)Nc2sccc2C(N)=O)c1C | -17 | 44* | -11 | 41*
Clc1nnc2ccc(-c3ccccc3)nn12 | 0 | 2 | 2 | x
O=C(C1=C(O)C(=O)N(CCOCCO)C1c1cccs1)c1cccs1 (stereo not given) | -7 | 3 | 4 | x
CCOc1cc(/C=C\[N+](=O)[O-])ccc1OCC(=O)Nc1ccccc1C | -4 | 45* | 5 | 51*
CC(C)COc1cc(=O)[nH]c(SCC(C)C)n1 | -1 | -2 | -3 | x
SMILES | HIF act | NTR1 ag | Platelet DG rel | NTR1 ag conf
O=C(Nc1cccc(S(=O)(=O)N2CCCCC2)c1)c1ccc2c(=O)n3c(nc2c1)CCCCC3 | 0 | 43* | 1 | 26
COc1ccc(Cn2c(-c3ccc(C)cc3)nc3c(c(=O)c4ccccc4n3C)c2=O)cc1 | -1 | 41* | -4 | 23
CSc1nccn1CC(=O)Nc1ccc(F)cc1 | 0 | 1 | -16 | x
CC(C)NCC(O)COc1c(F)cc(Br)cc1F (stereo not given) | 0 | 1 | -2 | x
Fc1cnc(N/N=C/c2ccc(-c3ccc(Br)cc3)o2)nc1N1CCOCC1 | 2 | 41* | 8 | 24
CCCCn1c(SCn2nnc3ccccc3c2=O)nc2cc(S(N)(=O)=O)ccc21 | 0 | 1 | -6 | x
c1ccc(N2CCN(Cc3ccnc4ccccc34)CC2)cc1 | 0 | 0 | 2 | x
CC1=C(C#N)C(=O)NC(C)(C)C1 | 0 | 2 | -2 | x
O=C(NCc1ccccc1Cl)C1CCCN1C(=O)NCc1ccccc1 (stereo not given) | 2 | 1 | 6 | x
O=C(CSc1ccc(S(=O)(=O)N2CCCCC2)cn1)Nc1ccccc1Br | x | 4 | x | x
Cc1nc2cc(NC(=O)c3cccc(S(C)(=O)=O)c3)ccc2o1 | 0 | 1 | -34 | x
O=C(NCCc1csc(-c2ccccc2)n1)c1ccco1 | 0 | 1 | -1 | x
COc1ccccc1N1CCN(Cc2ccc(OC)c(OC)c2OC)CC1 | 1 | 2 | 2 | x
CCn1c(SCC(=O)NC2=NCCS2)nnc1C(C)NC(=O)c1ccc(Cl)cc1 (stereo not given) | 1 | 42* | -10 | -1
CC(=O)Nc1ccc(Nc2nc(C)c([N+](=O)[O-])c(Nc3ccccc3)n2)cc1 | -1 | 46* | -35 | 28
Cc1cccc2cc(CN(Cc3cccs3)C(=S)NCC3CCCO3)c(=O)[nH]c12 (stereo not given) | 0 | 1 | 6 | x
Cc1cc(F)ccc1S(=O)(=O)Nc1ccccc1C(=O)Nc1ccccc1-c1nc2ccccc2[nH]1 | -1 | 53* | 6 | 72*
Cc1onc(-c2ccccc2Cl)c1C(=O)Nc1cccc(-c2cn3cccnc3n2)c1 | x | 5 | x | x
CC(C)CN(C(=O)c1cccc(F)c1)c1c(N)n(CC(C)C)c(=O)[nH]c1=O | 0 | 42* | -4 | -1
CCN(C[C@H]1N[C@@](C)(C(=O)OC)[C@H]2C(=O)N(C)C(=O)[C@@H]12)C(=O)Nc1ccc(C)cc1 | x | -2 | x | x
O=C(/C=C/c1c(F)cccc1Cl)c1ccc(O)cc1 | 1 | 63* | 23 | 5
CCOC(=O)C1=C(CS(=O)(=O)c2ccc(C)cc2)NC(=O)NC1c1cc(OC)c(OC)c(OC)c1 (stereo not given) | 0 | 48* | -18 | 0
COCCCn1c(SCc2cccc(C(F)(F)F)c2)nc2cc(OC)c(OC)cc2c1=N | -1 | 60* | -1 | 10
CN1CCN(C2Cc3cc(F)ccc3Sc3ccc(Cl)cc32)CC1 (stereo not given) | 1 | 9 | 5 | x
O=S(=O)(c1ccccc1F)N1CCN(Cc2cc3c(cc2O)OCO3)CC1 | x | -1 | x | x
SMILES | HIF act | NTR1 ag | Platelet DG rel | NTR1 ag conf
Cc1ccc(/C=C(\NC(=O)c2ccccc2)C(=O)NCCN2CCOCC2)o1 | 0 | 2 | 0 | x
Cc1cc(C)nc(Sc2ccc(C=O)cc2[N+](=O)[O-])n1 | 0 | 3 | -18 | x
CCn1c(SCC(=O)N2CCc3ccccc3C2)nc2c1c(=O)n(C)c(=O)n2C | 0 | -2 | -8 | x
Cc1cc2c(cc1C)CSC(c1ccccc1O)SC2 | 0 | 51* | 3 | 7
Cc1ccc(O)c(-c2cc(-c3cccc(Br)c3)n[nH]2)c1 | 6 | 54* | -4 | 21
Cc1ccccc1C(C)NC(=O)COC(=O)Cn1cc(C(F)(F)F)ccc1=O (stereo not given) | x | -1 | x | x
CCOC(=O)Cn1nc(C)c(NC(=O)c2ccc(Br)o2)c1C | 0 | -1 | 3 | x
O=c1/c(=C\c2cccc(O)c2)sc2nc(-c3ccccc3)c(-c3ccccc3)n12 | 0 | 46* | 0 | 41*
Cc1cccc(CN2CCN(C(=O)CCc3nnc(C4CCCCC4)o3)CC2)c1 | 0 | 0 | 4 | x
COc1ccc(/C=N/Nc2nnc(-c3ncc[nH]3)c3ccccc23)cc1 | 4 | 4 | 18 | x
COc1cc(/C=C/c2cccc[n+]2C)ccc1OCC(=O)Nc1ccccc1C | 0 | 0 | 7 | x
